DRD3 agonist – agonists of human D3 dopamine receptor; P35462; 0.58% of 410,000 active; max activation, %; AID 652048; D3R DiscoveRx beta-arrestin cells, luminescence, 90 min; in the data active = max activation above about 30%; also: 0% is about no effect
Target sequence (P35462 whole entry, looked up): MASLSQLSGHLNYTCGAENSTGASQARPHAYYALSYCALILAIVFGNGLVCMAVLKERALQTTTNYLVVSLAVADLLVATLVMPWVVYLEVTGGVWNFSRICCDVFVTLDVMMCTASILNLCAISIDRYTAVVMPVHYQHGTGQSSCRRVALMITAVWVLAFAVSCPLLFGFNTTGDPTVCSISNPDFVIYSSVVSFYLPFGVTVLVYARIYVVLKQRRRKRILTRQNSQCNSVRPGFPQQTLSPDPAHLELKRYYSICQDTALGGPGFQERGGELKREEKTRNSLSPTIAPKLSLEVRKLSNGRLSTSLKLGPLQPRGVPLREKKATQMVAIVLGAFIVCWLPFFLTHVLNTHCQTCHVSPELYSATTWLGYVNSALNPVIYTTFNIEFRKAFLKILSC
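Cells at 1500/well, incubated overnight, then treated with pinned compounds (dopamine as control) for 90 min at 37 degrees C. DiscoveRx reagent added for 30 - 60 minutes at room temperature; luminescence read.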
a7 integrin act – activates integrin-mediated alleviation for muscular dystrophy; alpha7betagal myoblasts, beta-gal FDG fluorescence, 48 h; Potency, µM (doses to about 38.3 µM), for inactives: top-dose activation, actives largely listed as activators; 0.064% of 350,000 active; AID 624291;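 also: potency is read from the fitted curve at half-maximal effect; 100% = response of the positive control SU9516; nearly all actives have a fitted effect of over 60% in size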
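alpha7betagal+/- myoblasts (passage 13, 250/well) treated 48 h at 37C with compounds at 1:260 dilution of DMSO stock. Lysed, then beta-galactosidase activity read as FDG fluorescence (ex 480/em 540) after 30 min, with pre-read for autofluorescence.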
ATXN2 expr inh – ATXN2 expression inhibition; 0.72% of 360,000 active; AID 1745845; HEK-293 ATXN2-luciferase reporter, luminescence, 24 h; Potency, µM (series often up to 57 µM), for the others: at the top dose activity change, negative = inhibition, hits mostly inhibitors; also: potency is read from the fitted curve at half-maximal effect; % is scaled to controls: 0 for no effect and ±100 for the full control effect; nearly all actives have a fitted effect of over 55% in size
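ATXN2-luciferase reporter cells (luciferase flanked by upstream and downstream ATXN2 gene portions) were treated 24 h at 37 °C with compounds at up to 57 uM. SteadyGlo luminescence gave expression; GF-AFC fluorescence gave viability.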
DRD3 antagonist – blocks the human D3 dopamine receptor; max response, negative = inhibition, %; D3R cells, DiscoveRx beta-arrestin luminescence, antagonist mode; stronger effect = lower value; P35462; AID 652054; 2.5% of 360,000 active; in the data active = max response below about -50%; inconclusive = no clear call, values can overlap the other calls; also: % is scaled to controls: 0 for no effect and ±100 for the full control effect
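Cells expressing the human receptor were seeded at 1500 cells/well, incubated overnight at 37 degrees C in 5% CO2, then exposed to library compounds with dopamine controls for 90 minutes at 37 degrees C before luminescent detection.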
IL-1B inflam inh – blocks inflammasome-driven IL-1 beta release; activity change, % at 57.5 µM; 4.7% of 360,000 active; AID 743279; THP-1 LPS/ATP IL-1B secretion, AlphaLISA, 16 h; stronger effect = lower value; in the data active = activity change below about -50%; inconclusive = mostly about -30% to -49%; also: % is scaled to controls: 0 for no effect and ±100 for the full control effect
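Secreted IL-1B measured by AlphaLISA bead assay after 16 h compound exposure of THP-1 cells; compounds (final up to 57.5 uM) added 1 h before LPS (250 ng/mL) and ATP (1.25 mM) stimulation; lower signal means less secretion.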
ATXN viability – reduces viability in counter-screen for ATXN expression inhibitors; S2 cells (HEK-293 line with an ATXN2-luciferase reporter) viability, CellTiter-Fluor protease fluorescence, 24 h; Potency, µM (doses to about 56.7 µM), usual class: cytotoxic; 0.49% of 400,000 active; also: potency is read from the fitted curve at half-maximal effect; nearly all actives have a fitted effect of over 40% in size
Numbers without * were called inactive; i = inactive; ? = inconclusive; nt = no result shown; ! = a repeat was not active; [ ] = another dose, or the depositor's remark. Most compounds without a hit are left out; they make up all but 7% or so of the library. Unless noted, calls follow the shape of the dose curve; as a rule, active = well fitted curve in the direction sought with a large enough effect; inconclusive = small, poorly fitted or top-dose-only effect, or another doubt; inactive = no such curve, though single readings can be large; an effect the other way counts as inactive or inconclusive.

SMILES	DRD3 agonist	a7 integrin act	ATXN2 expr inh	DRD3 antagonist	IL-1B inflam inh	ATXN viability
COc1ccc(C2NC(=O)CCC2[N+](=O)[O-])c(OC)c1 (stereo not given)	3.7	17.3%	-1.7%	14.2	2.6	i
Cc1ccc(NC(=O)c2cc3ccccc3o2)cc1Cl	-9.0	-8.7%	84.8%	7.3	-51.9*	i
COc1ccc(S(=O)(=O)N(C(C)=O)c2ccc3oc(=O)sc3c2)cc1	2.5	-20.9%	-3.9%	-58.6*	-3.1	i
COc1ccc(NC(=O)C2CCN(C(=O)c3ccccc3)CC2)cc1OC	0.1	0.1%	2.3%	-21.4	4.9	i
CCOC(=O)c1cc(-c2ccc(Cl)cc2)nc2c1c(C)nn2CCC#N	1.3	-14.0%	-7.5%	3.8	?	i
COc1cc(OC)cc(C(=O)NCC(=O)NCCN2C(=O)S/C(=C\c3ccc4c(c3)OCO4)C2=O)c1	-26.1	7.5%	7.9%	-12.1	-53.7*	i
COc1ccc(NC(=O)NCCCN2CCN(c3ccccc3F)CC2)cc1	33.9*	-11.2%	-11.1%	?	-8.0	i
O=C(NCCN1CCN(c2ccccc2)CC1)C1CCN(S(=O)(=O)c2cccc3nsnc23)CC1	93.9*	0.0%	-25.8%	-16.4	10.7	i
OC(COc1ccc2c(c1)OCO2)CN1CCCCC1 (stereo not given)	-12.6	4.4%	16.3%	-6.9	4.4	i
O=c1c2ccccc2sn1-c1ccc(S(=O)(=O)N2CCCC2)cc1	-11.1	-48.2%	29.9%	-13.2	-102.0*	i
CC1=C(C)CS(=O)N(S(=O)(=O)c2ccccc2)C1 (stereo not given)	-32.9	-7.2%	-8.0%	10.3	-50.5*	i
CN(C)CCCOC(=O)N1c2ccccc2C=Cc2ccccc21	-2.0	-4.6%	nt	-61.5*	-17.1	i
CN(C)CCCOC(=O)c1ccccc1Cl	-4.2	-21.0%	-2.2%	?	3.5	i
CN(C)/C=C/C(=O)c1ccc(Cl)cc1	-8.5	2.5%	12.9%	-7.3	-18.9	i
CCCCCC[N+](C)(C)CCSSCC[N+](C)(C)CCCCCC	-6.1	12.8%	nt	31.1	-10.6	i
CC(=O)Nc1cccc(N2C(=O)CC(N3CCC(C(=O)N4CCCCC4)CC3)C2=O)c1 (stereo not given)	3.6	7.4%	4.3%	-58.9*	-16.5	i
CCN1CCN(C(=S)c2ccc(Cl)c(Cl)c2)CC1	-5.3	17.4%	-6.9%	-51.1*	-9.4	i
COc1ccc(C(CNC(=O)Cc2ccccc2Cl)N2CCCCC2)cc1 (stereo not given)	-28.2	-49.3%	-15.3%	-86.3*	-52.3*	i
O=C(NNc1c2ccccc2nc2ccccc12)c1ccccc1Cl	-10.7	-19.2%	-31.7%	?	60.4	?
Cc1n[nH]c(C)c1Sc1ccccc1[N+](=O)[O-]	1.6	2.3%	6.5%	12.9	-18.7	i
O=C(C[n+]1cc(-c2ccccc2)n2c1CCC2)c1cccs1	-24.7	?	-6.6%	-12.1	18.4	i
CC(Sc1ncccn1)C(=O)NNC(=O)c1cccc(Cl)c1 (stereo not given)	-3.9	?	-13.8%	4.8	-0.6	i
CCN(c1ccccc1)S(=O)(=O)c1ccc(Cl)c(C(=O)NCCc2ccc(OC)cc2)c1	-14.4	0.4%	-8.4%	-13.0	4.8	i
O=C(Nc1ccc(F)cc1F)C1CCN(c2ncccn2)CC1	1.0	nt	-0.9%	nt	nt	i
CCOC(=O)CN1C(c2ccc(O)cc2)Nc2ccc(Br)cc2C1c1ccccc1 (stereo not given)	-1.0	-51.3%	?	5.8	-101.5*	20µM*
SMILES	DRD3 agonist	a7 integrin act	ATXN2 expr inh	DRD3 antagonist	IL-1B inflam inh	ATXN viability
COCCCn1c(=O)/c(=C\c2ccccc2OC(F)F)s/c1=C(/C#N)C(N)=O	-4.6	11.3%	-8.7%	4.9	35.9	i
Cc1cnc(C(=O)O)c[n+]1[O-]	-11.6	nt	-0.9%	nt	nt	i
Cc1cc(C)cc(NC(=S)/C(=C(\[O-])c2ccc(Cl)cc2Cl)[n+]2ccccc2)c1	-11.0	-17.4%	-11.3%	-8.8	15.6	i
N#Cc1c(NC(=O)c2ccccc2Cl)n(Cc2ccccc2)c2nc3ccccc3nc12	-3.5	-11.4%	-38.6%	?	-101.8*	i
CCCOC(=O)Nc1cc(OC)ccc1[N+](=O)[O-]	3.1	?	nt	12.3	-0.5	i
NC(=O)N/N=C/c1c(O)ccc2oc3c(c12)CCCC3	-5.5	-27.6%	?	-4.7	-98.0*	i
Cc1c(C(=O)O)sc2nc(-c3cccs3)cc(C(F)(F)F)c12	-6.3	-9.6%	-3.9%	-10.4	-10.1	i
CC1(C(=O)NS(=O)(=O)c2cccc(Cl)c2)CCN1C(=O)CCc1ccccc1 (stereo not given)	-10.2	nt	0.0%	?	-2.9	i
c1ccc(-c2onc3c2CCCC3)cc1	-0.8	-0.9%	0.3%	9.0	-3.7	i
CCCCCCn1c2c(c(=N)c3c1CCC3)CCC2	-6.3	?	8.91µM*	-18.8	?	i
O=C(Nc1ccc(N2CCCCCC2)cc1)c1ccccc1Cl	-10.0	-52.4%	35.6%	-26.7	?	?
CC(NC1=CC(=O)c2cccnc2C1=O)C(O)c1ccccc1 (stereo not given)	-23.6	-56.0%	?	?	-99.8*	?
CCOc1ccc(NC(=O)NCCN2CCN(c3cccc(C)c3C)CC2)cc1	63.5*	-4.7%	-14.8%	-59.2*	-2.9	i
ON=C1C2CC=C(c3ccccc3)C1CCC2 (stereo not given)	4.6	2.9%	1.3%	2.0	-58.4*	i
Cc1nn(-c2ccccn2)c2c1C(c1ccccc1Cl)C1=C(N2)c2ccccc2C1=O (stereo not given)	4.0	-21.9%	?	21.0	-13.9	2.24µM*
CC(C)C(O)c1ccc2c(c1)CN(C(=O)c1ccccc1-n1cccn1)CCO2 (stereo not given)	nt	nt	nt	nt	nt	i
Cc1c(-c2ccc(O)cc2)n(Cc2ccc(OCCN3CCCCCC3)cc2)c2ccc(O)cc12	-24.8	nt	17.8µM*!	nt	nt	15.8µM*!
Cc1ccc(CN2CC(C(=O)NC3CCCC(C)C3C)CC2=O)cc1 (stereo not given)	-2.0	-3.2%	-9.5%	-8.3	-16.6	i
O=[N+]([O-])c1ccc(N/N=C/c2cccc(O)c2)cc1	-10.1	-14.1%	18.5%	?	-87.6*	i
Cc1ccc(-n2c(N)c(C(=O)NCc3ccco3)sc2=S)cc1	-5.6	0.5%	-4.3%	0.0	-58.3*	i

Assay outcomes: PubChem, National Center for Advancing Translational Sciences (NCATS)
